Screening data (PubChem)
ELG1 genotoxic – inducers of genotoxicity in HEK293T ELG1-luciferase cells; HEK293T ELG1-luciferase reporter, luminescence, 16 h; Potency, µM (top dose mostly 46 µM), for inactives: at the highest dose activity change, positive = activation, actives largely listed as activators; 330,000 compounds, 1.3% hits; further: % of control where 0% means no effect; nearly all actives have a fitted effect of over 60% in size
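Screening used a luciferase reporter fused to human ELG1 in HEK293T cells. Luminescence was read on a CCD plate imager after 16 hr exposure and 30 min ONE-Glo incubation.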
Rab9 promoter act – Rab9 promoter activation; Huh7 Rab9 promoter-luciferase reporter, luminescence, 24 h; 320,000 compounds, 2.8% hits; Potency, µM (highest dose often 9.22 µM), for the others: top-dose activation, negative = inhibition, most hits filed as activators; further: % of control where 0% means no effect; nearly all actives have a fitted effect of over 60% in size
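Luminescence read-out: Huh7 cells stably expressing Rab9-luciferase, treated 24 h with compound at 37 °C, then lysed with luciferase reagent for 10 min at ambient before reading.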
NPC1 prom act – activates the NPC1 promoter; Huh7 NPC1 promoter luciferase reporter, 24 h; Potency, µM (titrated, usually from 9.22 µM), for inactives: top-dose activation, hits mostly activators; 320,000 compounds, 2.4% hits; AID 485313; further: % of control where 0% means no effect; nearly all actives have a fitted effect of over 60% in size
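Stably transfected Huh7 (NPC1 promoter→luciferase), 1500 cells/well in Opti-MEM + 10% FBS, 2 h settle, then compound 24 h at 37 °C. Luminescence after 10 min with Amplite reagent.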
SMN2 splice enh – SMN2 splice variant enhancement; HEK293 SMN2-luciferase splicing reporter, luminescence, 30-36 h; Potency, µM (doses to about 46.1 µM), without a hit: top-dose activity change, positive = activation, usual class: activators; 210,000 compounds, 2.8% hits; AID 1458; further: % of control where 0% means no effect; nearly all actives have a fitted effect of over 55% in size
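qHTS luciferase splicing reporter: luminescence rises when SMN2 exon 7 is included in transfected HEK293 cells. Compound exposure lasted 30-36 h at 37C, with 4.5 mM final sodium butyrate as control, followed by a ONE-Glo read.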
ELG1 DNA repair – inhibitors of ELG1-dependent DNA repair in HEK293T cells | HEK293T ELG1-luciferase reporter, luminescence, 16 h; DNA damage induced by 5-fluorouridine | Potency, µM (highest dose often 46.1 µM), inactives show at the highest dose activity change, negative = inhibition, actives largely listed as inhibitors | 330,000 compounds, 2.3% hits | AID 504467; further: on the % scale 0 is the no-effect control and ±100 the full control effect; nearly all actives have a fitted effect of over 55% in size
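Quantitative HTS, concentration-response format. 2,000 cells/well co-treated with 5-fluorouridine and compound, 16 hr in 5% CO2 at 37 °C; ONE-Glo luminescence read after 30 min.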
FLuc modulator – counter-screen for miR-21 project: firefly luciferase inhibitors or activators; AID 588342; P08659; Potency, µM (top dose mostly 57.5 µM), without a hit: at the highest dose activity change, negative = inhibition, actives largely listed as inhibitors; purified FLuc, Km substrates, luminescence inhibition; 360,000 compounds, 6.9% hits;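 further: plate controls were vehicle for no effect and reference inhibitor for full effect; nearly all actives have a fitted effect of over 55% in size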
Target sequence (P08659 whole entry, looked up): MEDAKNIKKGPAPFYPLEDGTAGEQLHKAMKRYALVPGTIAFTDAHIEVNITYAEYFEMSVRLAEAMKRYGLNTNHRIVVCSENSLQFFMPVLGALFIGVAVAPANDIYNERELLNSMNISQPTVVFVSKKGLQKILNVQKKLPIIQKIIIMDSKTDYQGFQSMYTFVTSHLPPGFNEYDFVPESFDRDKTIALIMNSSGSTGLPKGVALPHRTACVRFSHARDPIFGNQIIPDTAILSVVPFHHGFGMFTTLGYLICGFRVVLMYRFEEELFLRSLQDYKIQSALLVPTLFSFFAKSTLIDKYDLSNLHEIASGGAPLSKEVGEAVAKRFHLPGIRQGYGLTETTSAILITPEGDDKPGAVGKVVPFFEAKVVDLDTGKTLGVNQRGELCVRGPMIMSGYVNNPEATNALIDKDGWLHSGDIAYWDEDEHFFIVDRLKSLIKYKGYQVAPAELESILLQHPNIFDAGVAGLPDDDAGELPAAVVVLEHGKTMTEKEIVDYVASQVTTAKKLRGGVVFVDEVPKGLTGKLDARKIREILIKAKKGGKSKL
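Purified P. pyralis luciferase, 10 nM final, with Km-level 10 uM D-luciferin and 10 uM ATP in 50 mM Tris acetate pH 7.5, 10 mM Mg acetate, 0.01% Tween-20, 0.05% BSA; 6-point qHTS titration about 60 µM downward; luminescence read.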
* = called active by the depositor; ? = inconclusive; / = no result given; [ ] = another dose, or the depositor's remark. In the library only some 9.3% were active in any assay of this set; here they are far more common. The call rests on the fitted dose curve; in most records, active means well fitted curve in the direction sought with a large enough effect; inconclusive means small, poorly fitted or top-dose-only effect, or another doubt; inactive means no such curve, though single readings can be large; an effect the other way counts as inactive or inconclusive. Potency means the concentration at half of the fitted maximal effect.

SMILES	ELG1 genotoxic	Rab9 promoter act	NPC1 prom act	SMN2 splice enh	ELG1 DNA repair	FLuc modulator
O=C(COC(=O)COc1ccc(Cl)cc1)Nc1ccc2c(c1)OCCO2	-3.8%	-2.5%	-0.4%	/	?	-0.6%
C/C(=N\NC(=O)c1cc2ccccc2cc1O)c1cc2ccccc2o1	-11.3%	10.9%	20.1%	/	?	15.1µM*
Cc1[nH]c2ccccc2c1N=Nc1ccc(F)cc1	0.3%	24.3%	0.0%	11.2%	-4.7%	?
CCNC(=O)c1ccc(CSc2ccc(Cl)cc2)cc1	-3.1%	-1.9%	3.3%	-17.9%	?	-15.7%
COc1cccc2cc(C(=O)NCc3ccc(C)cc3)c(=O)oc12	1.8%	-5.1%[1.84 µM]	-2.7%	/	5.1%	-2.5%
O=C(Nc1cccc(-c2cnc3ccccc3n2)c1)c1ccncc1	2.3%	-0.3%	0.6%	3.6%	?	?
COc1ccc(C(=O)Nc2cnc(NC(=O)c3cccs3)cc2C)cc1	?	?	?	/	?	16.9µM*
COc1cccc(CSc2nc3ccccc3[nH]2)c1	?	1µM*	3.55µM*	15.8µM*	?	4.26µM*
CCOc1ccc2nc(N3CCCC(C(=O)Nc4ccc(OC)cc4)C3)sc2c1 (configuration not stated)	/	/	/	21.8%	/	1.51µM*
O=C(c1cc(-c2ccccc2)nn1-c1ccccc1)N1CCN(S(=O)(=O)c2c(F)cccc2F)CC1	0.1%	1.3%	-2.2%	/	?	8.1%
COc1cccc(NC(=O)Nc2ccc3c(c2)OCO3)c1	?	1.41µM*	2µM*	/	?	7.57µM*
O=C(NC1CCCC1)c1cnn2c(C(F)(F)F)cc(-c3ccc4c(c3)OCO4)nc12	4.7%	-10.6%	-1.5%	-2.8%	4.11µM*	1.0%
COc1ccc(C(=O)N/N=C(/C)c2cccc(NC(=O)C(F)(F)F)c2)cc1	?	?	3.55µM*	10µM*	?	10.7µM*
COc1ccc(C(=O)Nc2cc(S(=O)(=O)c3ccc(Cl)cc3)c(O)c(C)c2C)cc1	/	/	/	14.5%	/	8.49µM*
O=S(=O)(O)c1cccc(N=Nc2c(O)ccc3ccccc23)c1	-0.6%	-0.4%	1.1%	/	1.6%	23.9µM*
Cn1c(SCC(=O)c2ccccc2)nnc1-c1ccncc1	3.2%	-4.3%	1.2%	3.3%	?	-0.5%
COc1cccc(COC(=O)Nc2ccccc2F)c1	4.11µM*	2µM*	1.12µM*	/	?	10.7µM*
CCc1ccccc1NC(=O)N(C)CCc1c(C)nn(C)c1C	/	/	/	-3.5%	/	1.5%
COc1ccc(-n2nc(C(=O)NCC(=O)N3CCCC(C)C3)c3ccccc3c2=O)cc1Cl (configuration not stated)	-2.3%	-0.9%	-2.4%	/	?	5.36µM*
O=C(N/N=C/c1coc2ccccc2c1=O)c1ccc(Cl)cc1	-9.4%	17.8%	0.7%	/	0.8%	-5.7%
COc1ccccc1C1CC(c2cccs2)=Nc2ccccc2S1 (configuration not stated)	?	1.6%	0.8%	-7.0%	?	?
CC(=O)NCCC(=O)Nc1sc2c(c1-c1nc3ccccc3[nH]1)CCCC2	-6.3%	0.1%	-6.0%	1.4%	14.6µM*	?
COc1ccc(NC(=O)C(=O)Nc2cccc3cccnc23)cc1OC	6.6%	?	0.5%	/	4.0%	-12.8%
CCOC(=O)c1cnc2c(ccc3ccccc32)c1Nc1ccccc1O	/	/	/	3.0%	/	-5.0%
COc1ccc(C(=O)NC2CCCc3ccccc32)c(OC)c1OC (configuration not stated)	-7.5%	-0.3%	-1.8%	/	-23.3%	2.9%
SMILES	ELG1 genotoxic	Rab9 promoter act	NPC1 prom act	SMN2 splice enh	ELG1 DNA repair	FLuc modulator
CCOC(=O)C1=CNS(=O)(=O)NC1c1ccc(C[C@H](NC(=O)CNC(=O)CCc2ccccc2)C(N)=O)cc1 (some centres not stated)	-1.4%	/	/	/	22.0%	/
O=C1/C(=C\c2cc(Br)cc(Br)c2O)SC(=S)N1Cc1ccccc1	-17.7%	-1.0%	-1.3%	/	23.1µM*	?
O=C(c1ccccc1F)N1CCc2ccccc21	-4.1%	-0.9%	-2.8%	2.1%	1.7%	0.1%
O=C(N/N=C/c1cccs1)c1cccc(NC(=O)c2ccc(Cl)cc2)c1	?	-1.3%	-2.6%	-17.2%	-29.4%	-14.2%
CCOC(=O)c1c(NC(=O)c2cc(-c3ccc(Cl)cc3)on2)sc(C)c1C	/	/	/	10.0%	/	7.3%
Cc1cc(C(=O)N/N=C/c2ccncc2)c2ccccc2n1	-2.3%	-4.5%	-0.4%	/	-25.4%	2.2%
CCSc1ccc(-c2ccco2)nn1	10.2%	21.0%	21.9%	24.3%	?	?
CCOC(=O)C1=C(C)NC(SC)=C(C#N)C1CC(C)C (configuration not stated)	-0.7%	-22.9%	-33.1%	/	10.3µM*	-1.4%
O=C(NCc1cccnc1)/C(=C\c1ccc(-c2cccc(Cl)c2)o1)S(=O)(=O)c1ccccc1	-18.7%	-20.7%	-15.4%	-101.7%	16.4µM*	-12.6%
CN(NS(=O)(=O)c1ccc(Br)cc1)c1nc(C(F)(F)F)nc2ccccc12	-15.9%	2.0%	-1.5%	-69.0%	20.6µM*	?
CN1C(=O)CSc2ccc(NC(=O)N3CCN(c4ccccn4)CC3)cc21	0.4%	-8.0%	-5.0%	-3.0%	?	-5.4%
COc1cc(N)c(Cc2nccc3cc(OC)c(OC)cc23)cc1OC	5.3%	-15.8%	-13.3%	-43.0%	?	2.2%
Cc1nc(C)c(-c2ccn(C(=O)NC(C)C)n2)s1	3.8%	-10.7%	-1.5%	/	0.0%	6.0%
O=C(NCC(c1ccccc1Cl)N1CCCC1)c1ccc(N2CCCC2=O)cc1 (configuration not stated)	11.8%	?	23.4%	/	?	-18.8%
O=C(CCc1nnc(-c2ccsc2)o1)N1CCc2c(Cl)cccc2C1	?	?	18.6%	/	?	16.9µM*
Cc1ccc(C(=O)COC(=O)c2cc(-c3ccc(Cl)cc3)nc3ccccc23)cc1	/	/	/	3.5%	/	-9.9%
O=C(NNC1=Nc2ccccc2SC1)c1ccccc1F	-5.2%	-13.5%	-6.0%	/	5.8µM*	?
COc1cccc(NC(=O)c2ccc(NC(=O)C(C)C)cc2)c1	?	?	?	/	?	10.7µM*
COC(=O)c1sc(NC(=O)c2oc3ccccc3c2C)nc1C	2.31µM*	?	?	7.08µM*	?	?
Cc1ccccc1-c1nnc(-c2ccccc2)o1	9.2µM*	3.16µM*	?	12.6µM*	?	6.75µM*
CCC(=O)Nc1cccc(NC(=O)COc2ccc(OC)cc2)c1	?	-1.4%	-2.0%	15.0%	?	15.1µM*
Oc1c(Br)cc(Br)cc1C=Nc1ccc2[nH]ncc2c1	-6.8%	-9.7%	0.1%	/	?	-17.5%
